Assay results published in ChEMBL document CHEMBL1961873, “Compounds: GSK PKIS; Assays: Nanosyn kinase panel” (2012).

system: Proto-oncogene tyrosine-protein kinase receptor Ret (Homo sapiens), P07949 [Y791F]; details: at 0.1 µM
Sequence (P07949 whole entry Y791F): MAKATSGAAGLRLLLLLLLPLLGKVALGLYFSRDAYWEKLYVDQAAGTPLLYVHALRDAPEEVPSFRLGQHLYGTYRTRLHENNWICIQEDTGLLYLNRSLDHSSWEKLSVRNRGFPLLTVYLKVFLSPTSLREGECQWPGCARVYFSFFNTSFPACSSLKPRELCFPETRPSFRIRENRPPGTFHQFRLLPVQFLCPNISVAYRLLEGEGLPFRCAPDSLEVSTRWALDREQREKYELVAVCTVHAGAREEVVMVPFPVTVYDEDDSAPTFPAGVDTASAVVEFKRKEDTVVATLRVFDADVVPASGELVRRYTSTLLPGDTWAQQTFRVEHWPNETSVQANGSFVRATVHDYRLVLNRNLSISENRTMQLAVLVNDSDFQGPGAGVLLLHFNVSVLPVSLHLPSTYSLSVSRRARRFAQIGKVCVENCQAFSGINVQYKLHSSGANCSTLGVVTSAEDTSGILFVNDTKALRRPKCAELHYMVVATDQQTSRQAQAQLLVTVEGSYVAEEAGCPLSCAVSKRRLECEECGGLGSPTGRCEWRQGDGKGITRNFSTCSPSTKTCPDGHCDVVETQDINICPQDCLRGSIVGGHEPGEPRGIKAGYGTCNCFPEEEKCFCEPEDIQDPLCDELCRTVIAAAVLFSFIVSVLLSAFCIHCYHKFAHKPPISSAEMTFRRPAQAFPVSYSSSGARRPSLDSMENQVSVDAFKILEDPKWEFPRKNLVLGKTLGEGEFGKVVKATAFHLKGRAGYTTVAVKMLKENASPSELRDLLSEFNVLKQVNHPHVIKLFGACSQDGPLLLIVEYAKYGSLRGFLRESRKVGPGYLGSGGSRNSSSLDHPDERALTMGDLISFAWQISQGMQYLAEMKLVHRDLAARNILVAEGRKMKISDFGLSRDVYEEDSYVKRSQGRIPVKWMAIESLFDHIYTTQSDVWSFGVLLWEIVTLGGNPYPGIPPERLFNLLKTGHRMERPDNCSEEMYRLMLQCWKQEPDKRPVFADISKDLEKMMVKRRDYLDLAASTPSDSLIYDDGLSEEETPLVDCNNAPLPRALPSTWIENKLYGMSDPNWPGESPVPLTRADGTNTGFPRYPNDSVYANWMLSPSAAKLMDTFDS

Structure (SMILES) | inhibition [%]
Nc1ncnc2occ(-c3ccc(NC(=O)Nc4cc(C(F)(F)F)cc(C(F)(F)F)c4)cc3)c12 | 60.7
CCn1c(-c2nonc2N)nc2c(N3CCCC3)nccc21 | 0
CCn1c(-c2nonc2N)nc2cnc(Oc3cccc(NC(=O)c4ccc(OCCN5CCOCC5)cc4)c3)cc21 | 5.99
COc1ccccc1Nc1ncc(-c2ccccc2)o1 | 9.37
Cc1cccc(-c2n[nH]cc2-c2ccc3ncccc3n2)n1 | 3.64
CC1=C(C(=O)Nc2ccc3[nH]ncc3c2)C(c2ccc(F)cc2)NC(=O)N1 (stereo unspecified) | 8.37
CCCN1CCC=C(c2ccc(Nc3nc(Nc4ccccc4C(N)=O)c4cc[nH]c4n3)c(C)c2)C1 | 9.36
CS(=O)(=O)Nc1ccc(N/C=C2\C(=O)Nc3ccccc32)cc1 | 8.53
CCN1CCC(CC(=O)Nc2n[nH]c3nc(-c4cccs4)c(Br)cc23)CC1 | -1.87
CS(=O)(=O)CCNCc1ccc(-c2ccc3ncnc(Nc4ccc(OCc5cccc(F)c5)c(C(F)(F)F)c4)c3c2)o1 | 2.66
COc1ccc(-c2nn3ncccc3c2-c2ccnc(Nc3ccc(Cl)c(C(F)(F)F)c3)n2)cc1 | 2.51
c1cnn2ncc(-c3ccnc(Nc4ccc5c(c4)OCCO5)n3)c2c1 | 4.73
CCn1c(-c2nonc2N)nc2cncc(C(=O)N3CC[C@H](N)C3)c21 | 4.17
NCc1ccc(-c2nc(-c3ccc(Cl)c(O)c3)c(-c3ccncc3)[nH]2)cc1 | 39.5
COc1cc2ncn(-c3cc(OCc4ccccc4C(F)(F)F)c(C(N)=O)s3)c2cc1OC | 17.9
COc1ccc(-c2ccncc2)cc1C(N)=O | 4.39
